# Active and inactive are the calls of the source. Unless noted, how the calls were made is not given here.
# What was measured:
# [1] = circadian clock period modulators, cell-based, LOPAC library, luminescence reporter (AID 2774); details: circadian reporter cells, at 7 µM, actives lie on both sides;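 further: values are relative to mean of DMSO wells on each plate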
# [2] = system: Hepatitis C virus NS3 helicase; test: HCV NS3 helicase inhibitors, primary screen, biochemical, fluorescence polarization, LOPAC1280 library (AID 687035; in the data active means inhibition above about 37%); details: Purified HCV NS3 helicase, Cy5-dT15 ssDNA binding fluorescence polarization; stronger effect = higher value; concentration not given here
# [3] = Cy5 fluorescence quenching or enhancement artefacts, artefact control for HCV NS3 helicase inhibitor project, biochemical, LOPAC1280 (AID 687037); details: Cy5-DNA-NS3h complex fluorescence interference counterscreen
# [4] = sensitizers of A549 cells to miR-34 induction, primary screen, imaging, A549 dox-inducible miR-34, nuclei and caspase counts (AID 1347080;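 active means compounds whose cell count with miR-34 switched on is under 0.7 times the count with it off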); details: A549 miR-34 inducible, Hoechst nuclei count, 48 h
# [5] = phospholipid biosynthesis inhibitors in animal cells, primary screen, cell-based, LOPAC library, screen 4 (AID 1347384); details: phospholipid biosynthesis inhibition screen, at 10 µM
# [6] = viability rescue of complex I mutant cybrids, primary screen, cell-based, galactose medium, ATP luminescence (AID 1645843;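 active means z-score of at least 1.8 in each of two replicates, scored against plate mean and spread of sample wells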;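 further: positive z means more ATP and so rescue of galactose-driven cybrid death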); details: complex I mutant cybrid cells, 72 h, stronger effect = higher value
# [7] = stronger effect = lower value, cell number ratio, induced over uninduced
# [8] = measured here: relative caspase fold change +Dox/-Dox
# [9] = measured here: total cells with miR-34 induction, stronger effect = lower value
# [10] = measured here: total cells without miR-34 induction
Compound,period change [1],inhibition [2],fluorescence ratio (interference) [3],"fold change [4, 7]","fold change [4, 8]","cell count [4, 9]","cell count [4, 10]",outcome [5],z-score [6]
COc1ccccc1N1CCN(CCN(C(=O)c2ccc(F)cc2)c2ccccn2)CC1,0.22 h (inactive),-4% (inactive),0.9 (inactive),1.08 (inactive),1.52,10200,9450,inactive,-0.25 (inactive)
Fc1ccc(C(OCCCc2cnc[nH]2)c2ccc(F)cc2)cc1,0.11 h (inactive),-1% (inactive),1 (inactive),0.951 (inactive),0.647,8620,9060,inactive,-1.19 (inactive)
Oc1ccc(C2CNCc3sccc32)cc1O (centres undefined),0.045 h (inactive),5% (inactive),1 (inactive),0.942 (inactive),1.38,10000,10600,inactive,-1.29 (inactive)
NCCS(=O)O,0.035 h (inactive),-3% (inactive),1 (inactive),1 (inactive),0.978,10600,10500,inactive,0.415 (inactive)
CCC1(O)CC2CN(CCc3c([nH]c4ccccc34)[C@@](C(=O)OC)(c3cc4c(cc3OC)N(C=O)C3[C@]45CCN4CC=C[C@@](CC)([C@@H](OC(C)=O)[C@]3(O)C(=O)OC)[C@H]45)C2)C1 (some centres undefined),0.81 h (active),2% (inactive),1 (inactive),1.3 (inactive),1.29,1490,1140,inactive,-0.935 (inactive)
C[C@@H]1C(=O)NC2=Nc3cccc(Cl)c3CN21,0.025 h (inactive),0% (inactive),1 (inactive),0.957 (inactive),1.63,9040,9450,inactive,0.635 (inactive)
N[C@@H](CCCC(=O)O)C(=O)O,0.11 h (inactive),-1% (inactive),0.9 (inactive),1.05 (inactive),0.58,10400,9930,inactive,0.595 (inactive)
c1cnc2c(c1)ccc1cccnc12,0.09 h (inactive),-3% (inactive),1 (inactive),0.996 (inactive),2.62,2190,2200,inactive,-1.21 (inactive)
CCCCOC(=O)NS(=O)(=O)c1sc(CC(C)C)cc1-c1ccc(Cn2c(CC)nc3c(C)cc(C)nc32)cc1,-0.005 h (inactive),-1% (inactive),1 (inactive),0.772 (inactive),0.69,4700,6080,inactive,-1.28 (inactive)
O=C(O)c1cc(=O)cc(C(=O)O)[nH]1,-0.025 h (inactive),0% (inactive),1 (inactive),0.984 (inactive),1.62,10200,10300,inactive,0.285 (inactive)
Cn1c(=O)c2[nH]c(-c3ccc(S(=O)(=O)O)cc3)nc2n(C)c1=O,-0.005 h (inactive),0% (inactive),1 (inactive),1.01 (inactive),2.24,10100,10000,inactive,-0.23 (inactive)
N[C@H](C(=O)O)[C@H]1C[C@@H]1C(=O)O,0.045 h (inactive),2% (inactive),1 (inactive),0.968 (inactive),1.24,9910,10200,inactive,0.225 (inactive)
NC1(C(=O)O)CCc2cc(C(=O)O)ccc21 (centres undefined),0.185 h (inactive),-1% (inactive),1 (inactive),0.993 (inactive),1.76,10900,11000,inactive,0.185 (inactive)
COc1ccc2c(c1)c(CC(=O)O)c(C)n2C(=O)c1ccccc1,0.15 h (inactive),-2% (inactive),1 (inactive),1.07 (inactive),1.77,9380,8810,inactive,1.18 (inactive)
CC(C)C[C@H](NC(=O)C1OC1C(=O)O)C(=O)NCCCCN=C(N)N (some centres undefined),-0.035 h (inactive),0% (inactive),1 (inactive),0.999 (inactive),1.62,9550,9560,inactive,0.15 (inactive)
OCC1O[C@H](O)C(Cl)C(O)C1O (some centres undefined),0.3 h (inactive),-1% (inactive),1 (inactive),0.973 (inactive),1.54,9780,10100,inactive,-0.395 (inactive)
CC1(C)CCC=[N+]1[O-],-0.065 h (inactive),-2% (inactive),1 (inactive),0.955 (inactive),0.876,9650,10100,inactive,0.285 (inactive)
CCC(=O)N1CCN(C(=O)c2ccccc2)CC1,-0.115 h (inactive),-1% (inactive),1.1 (inactive),0.906 (inactive),1.03,9050,9990,inactive,0.245 (inactive)

Compound,period change [1],inhibition [2],fluorescence ratio (interference) [3],"fold change [4, 7]","fold change [4, 8]","cell count [4, 9]","cell count [4, 10]",outcome [5],z-score [6]
C#CCn1c(=O)c2c(ncn2C)n(C)c1=O,-0.07 h (inactive),-1% (inactive),1 (inactive),0.971 (inactive),0.997,10100,10400,inactive,0.15 (inactive)
C=CC1(C)CC(=O)C2(O)C(C)(O1)C(OC(C)=O)C(O)C1C(C)(C)CCC(O)C12C (centres undefined),0.345 h (inactive),0% (inactive),1.1 (inactive),0.994 (inactive),1.26,9840,9900,inactive,-0.035 (inactive)
Nc1nc(Cl)nc2c1ncn2[C@@H]1O[C@H](COP(=O)(O)OP(=O)(O)OP(=O)(O)O)[C@H](O)C1O (some centres undefined),-0.055 h (inactive),37% (active),1 (inactive),1.14 (inactive),1.19,2920,2560,inactive,0.235 (inactive)
C=CCN1CCc2c(cc(O)c(O)c2Br)[C@@H](c2ccccc2)C1,0.175 h (inactive),-2% (inactive),1 (inactive),1.09 (inactive),2.06,5920,5430,inactive,-1.42 (inactive)
[N-]=[N+]=Nc1ccc(C(=O)CSC[C@H](NC(=O)CC[C@H](N)C(=O)O)C(=O)NCC(=O)O)cc1,0 h (inactive),-5% (inactive),0.9 (inactive),0.923 (inactive),1.4,5390,5840,inactive,-1.12 (inactive)
C=C1C(=O)O[C@@H]2[C@H]3O[C@]3(C)CCC=C(C)CC[C@@H]12,-0.22 h (inactive),-6% (inactive),1 (inactive),1.05 (inactive),1.06,5750,5500,inactive,-1.27 (inactive)
COc1cccc2c1[C@@H]1CN(CCCCn3c(=O)[nH]c4c(sc5ncc(-c6ccccc6)nc54)c3=O)C[C@@H]1CO2,-0.035 h (inactive),-5% (inactive),0.9 (inactive),1.07 (inactive),1.42,6250,5860,inactive,-1.02 (inactive)
N[C@H](CO)C(=O)O,-0.02 h (inactive),-3% (inactive),1 (inactive),0.97 (inactive),2.63,10300,10600,inactive,0.31 (inactive)
OC[C@H]1NC[C@@H](O)[C@@H]1O,-0.11 h (inactive),-3% (inactive),1 (inactive),0.888 (inactive),1.22,8680,9770,inactive,0.015 (inactive)
NC(Cc1cccc(-c2ccccc2CP(=O)(O)O)c1)C(=O)O (centres undefined),-0.07 h (inactive),-5% (inactive),1 (inactive),0.998 (inactive),1.77,10900,11000,inactive,0.42 (inactive)
CCCC(=O)NCCc1c2n(c3ccc(OC)cc13)CCCc1ccccc1-2,0.06 h (inactive),0% (inactive),1 (inactive),1.08 (inactive),0.293,8600,7960,inactive,-0.27 (inactive)
CCCn1c(=O)[nH]c(=O)c2[nH]cnc21,0.09 h (inactive),-1% (inactive),1 (inactive),0.996 (inactive),1.45,9630,9670,inactive,0.47 (inactive)
N[C@@H](Cc1ccc(F)cc1)C(=O)O,-0.05 h (inactive),-1% (inactive),1 (inactive),1.04 (inactive),0.805,9710,9330,inactive,0.26 (inactive)
CCN1C(=O)C=CC1=O,0.135 h (inactive),-3% (inactive),1 (inactive),0.985 (inactive),1.06,9620,9760,inactive,-0.99 (inactive)
C=CC[C@H](N)C(=O)O,-0.185 h (inactive),-3% (inactive),1 (inactive),0.944 (inactive),0.719,9830,10400,inactive,0.62 (inactive)
COc1ccc2c(c1)c(CC(=O)O)c(C)n2Cc1ccc(Cl)cc1,0 h (inactive),0% (inactive),1 (inactive),0.957 (inactive),1.52,8600,8990,inactive,2.23 (active)
O=C1CCC(c2ccc(-n3ccnc3)cc2)=NN1,-0.075 h (inactive),-1% (inactive),1 (inactive),1.07 (inactive),0.666,10200,9510,inactive,-0.165 (inactive)
CN1CCCC1CCOC(C)(c1ccccc1)c1ccc(Cl)cc1 (centres undefined),0.12 h (inactive),-3% (inactive),1 (inactive),1.24 (inactive),1.31,4130,3330,inactive,-1.51 (inactive)

# From PubChem BioAssay
